Source: PubChem BioAssay
hNpr1 antagonist: Natriuretic polypeptide receptor (hNpr1) antagonism - Primary qHTS. HEK293 hNpr1 GloSensor cGMP, ANP-stimulated luminescence. Potency, µM (titrated, usually from 46.3 µM), actives largely listed as inhibitors. hit rate 1.6% among 76,000. AID 1347048, 2019; calls by dose curve; also: nearly all actives have a fitted effect of over 60% in size
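HEK293 cells stably expressing human Npr1 and cGMP GloSensor pGS-40F, loaded 2 h with 2% GloSensor reagent, given compound 30 min at room temperature. Luminescence read before and 20 min after 0.1 nM hNppA.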
HEK293 tox: Cytotoxic Profiling in HEK 293 Cell Line of Diverse Libraries Using Quantitative High-Throughput Screening | HEK 293 viability, ATP luminescence (CellTiter-Glo), 48-72 h | Potency, µM (top dose mostly 115 µM), usual class: inhibitors | hit rate 6.6% among 94,000 | AID 1345083, 2018; also: nearly all actives have a fitted effect of over 60% in size
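HEK 293 cells at 250 cells/well were exposed to compounds by pintool transfer for 48 or 72 hr at 37 degree Celsius, 5% CO2. Viability was read as ATP-coupled luminescence with CellTiter-Glo after 10 min at room temperature.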
Luciferase inh: Firefly luciferase inhibition profiling of diverse chemical library using quantitative high-throughput screening | purified P. pyralis luciferase, luminescence, biochemical | Potency, µM (highest dose often 115 µM), hits mostly inhibitors | hit rate 2.5% among 76,000 | AID 1347043, 2019; also: nearly all actives have a fitted effect of over 65% in size
Target sequence (P08659 whole entry, looked up): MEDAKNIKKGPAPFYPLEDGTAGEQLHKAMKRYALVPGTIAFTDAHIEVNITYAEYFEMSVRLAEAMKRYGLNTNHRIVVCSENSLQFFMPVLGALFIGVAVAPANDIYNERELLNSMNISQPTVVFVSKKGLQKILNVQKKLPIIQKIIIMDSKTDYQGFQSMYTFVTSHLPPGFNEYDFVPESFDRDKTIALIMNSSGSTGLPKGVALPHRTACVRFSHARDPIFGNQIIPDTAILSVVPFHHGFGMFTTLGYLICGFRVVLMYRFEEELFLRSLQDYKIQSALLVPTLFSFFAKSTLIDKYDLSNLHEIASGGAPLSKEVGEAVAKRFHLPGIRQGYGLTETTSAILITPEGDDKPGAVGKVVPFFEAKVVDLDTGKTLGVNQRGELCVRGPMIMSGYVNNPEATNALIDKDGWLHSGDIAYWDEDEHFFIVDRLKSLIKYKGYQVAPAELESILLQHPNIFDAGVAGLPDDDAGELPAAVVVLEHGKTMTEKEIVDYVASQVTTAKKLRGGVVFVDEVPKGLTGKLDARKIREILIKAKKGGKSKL
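Cell-free enzyme assay, 10nM P. pyralis luciferase, luciferin and ATP each at 10uM. Inhibition profiled over a 6-point titration, read as luminescence.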
3T3 cytotox: Cytotoxic Profiling in NIH 3T3 Cell Line of Diverse Libraries Using Quantitative High-Throughput Screening | NIH 3T3 viability, CellTiter-Glo ATP luminescence, 48-72 h | Potency, µM (top dose mostly 96.7 µM), hits mostly inhibitors | hit rate 4.3% among 94,000 | AID 1345082, 2018; also: nearly all actives have a fitted effect of over 55% in size
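Cytotoxicity is measured as loss of cellular ATP: NIH 3T3 cells (400/well) are exposed to compound for 48 or 72 hr at 37 °C, then CellTiter-Glo luminescence is imaged after 10 min at room temperature.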
NPR1 antag cnf: Natriuretic polypeptide receptor (hNpr1) antagonism - Confirmation; shares compounds with hNpr1 antagonist; HEK293 hNpr1 cGMP GloSensor luminescence, ANP-stimulated; Potency, µM (series often up to 57.6 µM), most hits filed as inhibitors; hit rate 76% among 1,400; calls by dose curve; also: nearly all actives have a fitted effect of over 70% in size
NPR2 antag: Natriuretic polypeptide receptor (hNpr2) antagonism - Subtype selectivity assay. shares compounds with hNpr1 antagonist. HEK293 hNpr2 GloSensor cGMP luminescence, CNP-stimulated. Potency, µM (titrated, usually from 57.6 µM), actives largely listed as inhibitors. hit rate 67% among 1,400. AID 1347046, 2019; calls by dose curve; also: nearly all actives have a fitted effect of over 70% in size
FLuc inh counter: Natriuretic polypeptide receptor (hNpr1) antagonism - Confirmation firefly luciferase (FLuc) inhibition counterscreen | shares compounds with hNpr1 antagonist | purified FLuc enzyme, luminescence, Km substrate | Potency, µM (doses to about 57.6 µM), most hits filed as inhibitors | hit rate 0.7% among 1,400 | AID 1347047, 2019
GloSensor cGMP: Natriuretic polypeptide receptor (hNpr1) antagonism - Counterscreen GloSensor control cell line; AID 1347051, 2019; Potency, µM (doses to about 57.6 µM), usual class: inhibitors; HEK293 GloSensor cGMP, SNP-stimulated, luminescence; shares compounds with hNpr1 antagonist; hit rate 69% among 1,400; calls by dose curve; also: nearly all actives have a fitted effect of over 70% in size
Of the large screens only hits and unclear results are named; the others gave an inactive call (follow-up assays come after a bar, where shown). An excerpt weighted towards active compounds, which were near 11% of everything screened. Unless noted, calls follow the shape of the dose curve; as a rule, active = well fitted curve in the direction sought with a large enough effect; inconclusive = small, poorly fitted or top-dose-only effect, or another doubt; inactive = no such curve, though single readings can be large; an effect the other way counts as inactive or inconclusive.

CN(C)CCNC(=O)c1nc2nc(-c3ccccc3)c(-c3ccc(O)c(F)c3)cc2n1C	hNpr1 antagonist 22µM, HEK293 tox 71µM, 3T3 cytotox 45µM | NPR1 antag cnf 35µM | NPR2 antag 20µM | FLuc inh counter inactive | GloSensor cGMP inactive
O=C(Nc1ccon1)[C@@H]1C[C@@H](c2ccc(F)cc2)N(Cc2ccccc2)C1	hNpr1 antagonist 16µM, HEK293 tox 32µM, 3T3 cytotox inconclusive | NPR1 antag cnf 31µM | NPR2 antag 20µM | FLuc inh counter inactive | GloSensor cGMP 18µM
O=C(NCc1ccccc1)c1ccccc1OC1CN(Cc2ccsc2)C1	HEK293 tox inconclusive, 3T3 cytotox 28µM | NPR1 antag cnf inconclusive | NPR2 antag inactive | FLuc inh counter inactive | GloSensor cGMP inactive
CC(C)c1ccc(CC(=O)N2CCCc3ncc(C(=O)NCCN4CCCC4)cc32)cc1	HEK293 tox inconclusive, 3T3 cytotox inconclusive
CC(C)c1ccc(CC(=O)N2CCCc3ncc(C(=O)Nc4ccccn4)cc32)cc1	hNpr1 antagonist 20µM, HEK293 tox 32µM, 3T3 cytotox 100µM | NPR1 antag cnf 11µM | NPR2 antag 18µM | FLuc inh counter inactive | GloSensor cGMP 11µM
CC(=O)NCC(=O)N1Cc2ccccc2CC2(CCN(CC3CCCC3)C2)C1 (stereo not drawn)	none (no result: hNpr1 antagonist, Luciferase inh)
CC(C)CNC(=O)N1CC(n2cc(C(=O)NCc3ccncc3)nn2)C1	none
COc1cccc(-c2ccc(C(=O)N3CCC(NC(=O)c4ccc(C(F)(F)F)cc4)CC3)cc2)c1	HEK293 tox inconclusive (no result: hNpr1 antagonist, Luciferase inh)
COc1ccccc1-c1nc(-c2c(C)noc2C)cc2cc(CN(C)C)oc12	HEK293 tox inconclusive, 3T3 cytotox inconclusive
COc1ccc(C(=O)N2CCC3(CC2)N=C(c2ccc(Br)cc2)NO3)cc1OC	hNpr1 antagonist 10µM, HEK293 tox inconclusive | NPR1 antag cnf 6.9µM | NPR2 antag 11µM | FLuc inh counter inactive | GloSensor cGMP 6.9µM
Cc1ccc(S(=O)(=O)Nc2ccc(C)n(CC(=O)Nc3ccccc3)c2=O)cc1	none
Cc1ccccc1CC(=O)N1CCN(C(=O)c2nnn3c2COC(c2ccc(Cl)cc2)C3)CC1 (stereo not drawn)	hNpr1 antagonist 14.1µM, HEK293 tox 28.2µM, 3T3 cytotox 35.5µM | NPR1 antag cnf 19.3µM | NPR2 antag 21.7µM | FLuc inh counter inactive | GloSensor cGMP 19.3µM
CCc1ccc(C(=O)N2CCC(Oc3nccnc3N(C)C)C2)cc1 (stereo not drawn)	HEK293 tox inconclusive, Luciferase inh inconclusive
CC(C)(C)OC(=O)N1CC(NCc2ccc(-c3ccc(OC(F)(F)F)cc3)cc2)C1	HEK293 tox inconclusive, 3T3 cytotox inconclusive (no result: hNpr1 antagonist, Luciferase inh) | NPR1 antag cnf 22µM | NPR2 antag 22µM | FLuc inh counter inactive | GloSensor cGMP 17µM
